Source: PubChem BioAssay
ROC1-CUL1 inh: inhibitors of human ROC1-CUL1 ubiquitin ligase activity; P62877+Q13616; in vitro K48 di-Ub FRET, acceptor:donor ratio, 45 min; inhibition, % at 10 µM; 140,000 tested, 0.6% active; AID 1347404; in the data active = inhibition above about 25%
Numbers without * were called inactive. This excerpt belongs to a sample that is enriched for hits.

SMILES	ROC1-CUL1 inh
Cc1ccc(N2C(=O)C(Cl)=C(N3CCCCCC3)C2=O)cc1Cl	-4.4
COc1cc(/C=C2\C(=O)N(c3cccc(F)c3)N=C2C)ccc1O	0.1
C1CCC2C(C1)N=C1SCCN12 (configuration not stated)	0.2
COc1ccc(C(=O)C2C(=O)C(=O)N(CCN(C)C)C2c2ccc(OCc3ccccc3)cc2)cc1 (configuration not stated)	-4.7
Brc1ccc(-c2cn3ccncc3n2)cc1	29.1*
CCC(=O)Nc1cc(S(=O)(=O)N2CCCCC2)ccc1OC	1.0
CCOC(=O)c1c(C2CC2)csc1N	2.6
O=S(=O)(c1ccc2c3c(cccc13)CC2)N1CCSC1c1cccc(Cl)c1 (configuration not stated)	2.8
O=C1NN(c2cccc(C(F)(F)F)c2)C(=O)/C1=C\c1ccc(Br)cc1	5.5
Cc1cccc(CS(=O)(=O)N2CCN(C)CC2)c1	-1.2
COc1nc(Cl)cn(-c2ccc(C)cc2)c1=O	3.4
CC(C)c1ccc(Sc2cnn(C(C)(C)C)c(=O)c2Cl)cc1	3.3
COc1cc(/C=C2\SC(=Nc3ccc(F)cc3)NC2=O)cc(I)c1OC	4.3
OC1c2ccccc2CCc2sccc21 (configuration not stated)	-2.5
Nc1ccc2c(c1)CCS2(=O)=O	-9.6
CCOC(=O)c1cc(-c2ccc(/C=C3/C(=O)ON=C3C)o2)ccc1Cl	-2.1
CC(=O)N=C1C(=O)c2ccccc2C(=O)C1NCCOc1ccccc1 (configuration not stated)	-3.6
O=C1OC(c2ccccc2)=N/C1=C\c1ccc(-c2ccc(C(=O)O)cc2)o1	12.7
COc1ccc(OC)c(NC(=O)c2c(NCc3sccc3C)sc3c2CCCCC3)c1	3.0
COc1ccc(N=C2CCCN2C(=O)c2ccc(F)cc2)cc1	-7.6
O=C(O)c1ccc(Cl)c(-c2ccc(/C=N/Nc3ccccc3)o2)c1	1.9
O=c1cc(-c2ccc(F)cc2)nc(N2CCN(Cc3ccccc3)CC2)[nH]1	8.5
CC1=C(C#N)C(=O)NC(=O)/C1=C/c1ccc(-c2ccc(Cl)c(C(=O)OC(C)C)c2)o1	85.6*
O=C(NC1=NN(c2c(Cl)cc(Cl)cc2Cl)C(=O)/C1=C/c1ccc(O)cc1)c1cccc([N+](=O)[O-])c1	59.6*
COc1ccc(C2C3=C(N=c4s/c(=C/c5ccc(O)c([N+](=O)[O-])c5)c(=O)n42)c2ccccc2CC3)cc1 (configuration not stated)	43.6*
SMILES	ROC1-CUL1 inh
CCN(CC)C1CCN(C(=O)C2(N(C)C)Cc3ccccc3C2)C1 (configuration not stated)	6.1
O=C1c2cc(S(=O)(=O)O)ccc2C(=O)c2c(Cl)cccc21	-2.7
Cc1cccc(OCCCOc2ccccc2/C=C2\C(=O)NN(c3ccccc3)C2=O)c1	32.2*
COc1ccc(CCc2nnc(CCC(=O)NCC(F)(F)F)o2)cc1	4.8
COc1cccc(C2C3=C(N=c4s/c(=C/c5ccc(O)c(OC)c5)c(=O)n42)c2ccccc2CC3)c1 (configuration not stated)	-4.0
COc1ccccc1CNc1c(F)c(F)c2nc3snc(C)c3cc2c1F	86.9*
O=C1CC(O)(C(F)(F)F)Oc2c1ccc1ccccc21 (configuration not stated)	-1.3
CCOc1cc(C=C2C(=O)NC(=S)NC2=O)cc(Br)c1OCc1ccc(C(=O)O)cc1	4.1
O=C(CCN1CCCCCC1)c1ccc2c(c1)OCO2	7.4
CCOc1cc(/C=C2/C(=O)N(c3cccc(C(=O)O)c3)N=C2C)ccc1OCC(=O)Nc1ccccc1	35.8*
CC1=C(C#N)C(=O)N(CCO)C(=O)/C1=C\c1ccc(-c2ccccc2)o1	-12.2
c1ccc(-c2c(-c3ccc4ccccc4n3)cnc3ccccc23)cc1	2.8
O=C(OC1COC2C(OC(=O)c3ccco3)COC12)c1ccco1 (configuration not stated)	8.3
O=C(O)c1cc2c3c(c1)C1CC=CC1C(c1ccc(Br)cc1)N3CC1CC=CC21 (configuration not stated)	101.5*
Nc1cccc(C(=O)OCC(=O)c2ccccc2)c1	-6.1
O=C(CCC(=O)NNC(=O)C1CC1)NCc1ccccc1	1.5
O=C(O)CN1C(=O)/C(=C\c2ccccc2Sc2ccc(Cl)cc2)SC1=S	103.1*
Cc1ccccc1C(=O)Nc1sc2c(c1C(=O)O)CCC(C(C)(C)C)C2 (configuration not stated)	-3.5
Cc1c(C)n2c3c(=O)[nH]c(=O)n(C)c3nc2n1CCN1CCCCCC1	8.1
COc1ccc2ccc3c4ccccc4c(OC)cc3c2c1	1.1
COc1ccc(N2C(=N)C(C#N)C(c3ccc([N+](=O)[O-])cc3)C3=C2CCCC3=O)cc1 (configuration not stated)	-2.3
O=C(COc1ccc(C2CCCCC2)cc1)Nc1ccccc1F	9.1
CSc1nc(-c2ccc(Cl)cc2)c(C#N)c(=O)[nH]1	9.4
CC(=O)NC1C(=O)N(c2ccccc2)N=C1C (configuration not stated)	3.9
CCOc1cc(S(=O)(=O)Oc2cccc3ccc(C)nc23)ccc1Cl	1.3
SMILES	ROC1-CUL1 inh
O=c1c(Cl)cc(Cl)nn1-c1ccccc1	-7.5
O=C(Nc1ccc(Cl)cc1Cl)C1C2CCC=CCC/C=C/CCC21 (configuration not stated)	13.4
CCN1CC=C2C(C#N)C(=N)C(C#N)(C#N)[C@H](c3ccc4c(c3)OCO4)[C@H]2C1 (some centres not stated)	-5.0
OC1(c2cn(CC3CCN(Cc4ccsc4)CC3)nn2)CCCC1	-3.2
CCN1/C(=C\C=C/C2C=Cc3ccccc3N2CC)C=Cc2ccccc21 (configuration not stated)	57.0*
CCOC(=O)/C=C1/c2ccccc2CSc2ccccc21	2.3
COC(=O)c1cc(Br)ccc1Cl	4.1
O=C(N/N=C/c1ccccc1OCc1ccccc1)C(=O)Nc1ccc(Cl)c(Cl)c1	-2.5
CCCCCCCCCCCCCCCC[n+]1ccc(/C=C/c2ccc(N(C)C)cc2)cc1	28.7*
c1ccc(COc2nc(-c3ccncc3)nc3ccccc23)cc1	-4.4
O=c1/c(=C\c2cc(Cl)cc(Cl)c2O)sc2n1C(c1ccc(Cl)cc1Cl)C1=C(N=2)c2ccccc2CC1 (configuration not stated)	34.7*
O=C1OC2(CCCC2)OC(=O)C1=Cc1ccc(Nc2ccc(F)cc2)o1	6.8
OCCNc1cc2nccnc2cc1F	-6.0
COC12C=CC(CC1)C1C(=O)c3cccc(O)c3C(=O)C12 (configuration not stated)	1.4
O=C(Nc1ccc2nc(SCC(=O)N3CCOCC3)sc2c1)c1ccc(Br)cc1	-9.7
CCOC(=O)c1cc(-c2ccc(C)cc2)nc2ccc(Cl)cc12	-6.8
Cc1ccc2c(c1)nnn2S(=O)(=O)c1ccc(C(C)(C)C)cc1	0.0
Cn1c(/C=C2\C(=O)NC(=O)N(c3ccccc3)C2=O)cc2ccccc21	6.3
O=C1c2c(Cl)c(Cl)c(Cl)c(Cl)c2C(=O)C1C(c1ccccc1)c1ccccc1	61.6*
CC(CNC(=O)/C=C/c1cccc(Cl)c1)NC(=O)/C=C/c1cccc(Cl)c1 (configuration not stated)	-1.5
Cc1ccc(OCCCOc2ccc(Br)cc2/C=C2\C(=O)NN(c3ccccc3)C2=O)cc1	60.6*
CSc1ccc(NC(=O)CSc2nc(C(F)(F)F)cc(C)c2C#N)cc1	3.9
O=C(O)COc1ccc(/C=C2/SC(=O)N(Cc3ccc(F)cc3)C2=O)cc1Br	5.1
Cc1ccccc1NC(=O)CN1C(=O)S/C(=C\c2ccc(-c3cc(C(=O)O)ccc3C)o2)C1=O	-1.0
